From PubChem
FGF22 binding-1 – FGF22 (human) thermal shift binding; recombinant FGF22 thermal shift, SYPRO orange fluorescence; percent of sucrose octasulfate shift, DMSO zero; AID 651658; hit rate 1.5% among 340,000; activity (Tm shift, normalised), % at 9.99 µM;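 active means mean Tm shift, scaled 0 neutral to 100 positive control, at about 1.3% or above, every replicate too, limit read from the data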
Target sequence (Q9HCT0 whole entry, looked up): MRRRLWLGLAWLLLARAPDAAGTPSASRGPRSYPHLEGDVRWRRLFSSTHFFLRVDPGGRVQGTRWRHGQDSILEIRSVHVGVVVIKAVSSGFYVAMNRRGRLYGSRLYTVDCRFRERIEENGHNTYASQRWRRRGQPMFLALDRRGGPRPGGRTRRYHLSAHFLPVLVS
CASP6 VEID inh – inhibitors of human caspase-6; purified caspase-6, Z-VEID-R110 cleavage fluorescence; P55212; hit rate 0.53% among 350,000; inhibition, % at 12.5 µM;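 active means mean inhibition across replicates at least about 35%, with every replicate also reaching that limit, limit read from the data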;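 further: 0% = median of neutral control wells and 100% = no fluorescence left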
ERAP1 HTS inh – blocks human ERAP1 aminopeptidase activity | recombinant ERAP1, Leu-AMC fluorescence, 60 min | inhibition, % at 10.7 µM | hit rate 0.15% among 340,000;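 active means mean replicate inhibition of at least 30%, or all replicates individually reaching that 30% level; inactive means mean below 30% and not every replicate reaching it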;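 further: 0% = neutral control wells and 100% = L-leucinethiol positive control wells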
SIRT5 block – sirtuin-5 (human) deacylase inhibition | Purified SirT5, succinyl-peptide AMC, trypsin-coupled fluorescence | hit rate 1.1% among 330,000 | Q9NXA8 | inhibition, % at 15 µM; in the data active means inhibition above about 15%
Target sequence (Q9NXA8 whole entry, looked up): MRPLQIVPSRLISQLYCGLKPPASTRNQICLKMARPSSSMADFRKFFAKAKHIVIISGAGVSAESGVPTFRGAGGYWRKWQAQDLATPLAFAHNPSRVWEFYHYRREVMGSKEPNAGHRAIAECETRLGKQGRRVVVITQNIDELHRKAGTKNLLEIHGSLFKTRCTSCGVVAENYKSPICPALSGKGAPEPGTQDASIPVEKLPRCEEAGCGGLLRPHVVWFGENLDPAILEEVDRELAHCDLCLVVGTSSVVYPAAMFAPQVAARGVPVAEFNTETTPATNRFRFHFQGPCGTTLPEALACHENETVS
GSIS activator – GLuc luminescence reporter in INS-1E cells, primary screen for activators of glucose-dependent secretion of insulin; INS-1E GLuc reporter insulin secretion, 2-3 h; activation, % at 16.6 µM; hit rate 0.61% among 370,000;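 active means lowest replicate activation of at least 40%, so every replicate reaches that level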;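 further: 0% = median of neutral control wells and 100% = median of IBMX positive control wells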
FGF22 binding-2 – binds human FGF22 shifting its melting temperature. recombinant FGF22 thermal shift, SYPRO orange fluorescence. thermal shift activity, °C (ΔTm) at 38 µM. AID 720646. shares compounds with FGF22 binding-1. hit rate 2% among 1,000;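 active means fitted rise in melting shift crosses a set limit at or below the top valid dose tested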
FGF22 TSA DP – binds human FGF22 shifting its melting temperature | AID 743017 | Thermal shift assay, SYPRO orange, melting temperature shift | Tm shift (activity), % at 38 µM | 50 tested, under 10 active | shares compounds with FGF22 binding-1;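 active means compounds whose fitted dose curve of melting temperature shift rises past a set threshold within the tested doses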
TSA no protein – shows thermal shift signal without protein, FGF22 counter-screen. shares compounds with FGF22 binding-1. compound-only SYPRO orange thermal shift counter-screen, no protein. AC50, µM (doses to about 38 µM). hit rate 2% among 1,000. AID 743019;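 active means rising signal whose fitted curve reaches the 0.54 level within the top valid dose, showing a melting point, actives reach about 13 µM in these data; inactive means the rest, including activity in the opposite direction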; further: value is where the raw curve crosses a fixed level and not half-maximal
The depositor's hits bear a star; i = inactive; . = not tested or not shown; [ ] = dose if it differs, or a comment. In the library only some 3.3% were active in any assay of this set; here they are far more common.

SMILES	FGF22 binding-1	CASP6 VEID inh	ERAP1 HTS inh	SIRT5 block	GSIS activator	FGF22 binding-2	TSA no protein	others
CC(NC(=O)Nc1ccccc1C(F)(F)F)C1CCCO1 (centres undefined)	.	.	.	.	6	.	.
CC(=O)c1sc(NC(=O)c2cc(=O)c3ccccc3o2)nc1C	5.1*	0	1	-21	-2	-0.077	i
O=C(Nc1cccc(F)c1)N1CC(=O)N2[C@@H](CO)[C@@H](c3ccc(Br)cc3)[C@@H]2C1	1.3*	5	1	-3	-6	0.25[42 µM]	i
COCC#Cc1cnc2c(c1)C(=O)N([C@H](C)CO)C[C@@H](C)[C@H](CN(C)C(=O)c1cnccn1)O2	0	0	2	5	36	.	.
CS(=O)(=O)N1CCCCN2[C@H](CO)[C@H](c3ccc(C#Cc4ccccn4)cc3)[C@@H]2C1	1.5*	-3	0	3	4	0.16[42 µM]	i
C=CCNC(=O)[C@H]1[C@@H]2C(=O)O[C@@H](c3ccccc3)[C@@H](c3ccccc3)N2[C@@H](c2ccc(O)cc2)[C@]12C(=O)Nc1ccc(C#CC3=CCCCC3)cc12	0	0	0	2	.	.	.
C/C(=N\NC(=O)COc1ccc(C)cc1C(C)C)c1cc2ccccc2o1	20*	-2	-4	-5	-25	-0.056	i
CCC(=O)N1[C@H](CO)[C@@H](c2ccccc2)C12CN(C(=O)c1cnccn1)C2	1.3*	0	2	-2	4	-0.085	i
CCCCCCC(=O)Nc1ccc(C(=O)N/N=C/c2cccnc2)cc1	.	.	.	.	16	.	.
COc1cc(OC)cc(C(=O)Nc2nc3ccc(S(C)(=O)=O)cc3s2)c1	1.4*	4	-5	-1	-8	0.02	i
Cc1noc(C)c1S(=O)(=O)Nc1ccc2c(c1)CC(=O)N([C@H](C)CO)C[C@@H](C)[C@H](CN(C)S(C)(=O)=O)O2	1.3*	.	.	.	8	-0.038	i
O=C(N/N=C/c1c(O)ccc2ccccc12)c1[nH]ncc1Br	1.3*	-2	-3	4	-13	-0.32	i
O=C(C[C@H]1CC[C@H]2[C@@H](COC[C@H](O)CN2Cc2ccccc2)O1)NCCc1ccccc1	1.6*	0	-2	-3	-30	0.14	i
CCC(=O)Nc1nc(C)c(-c2csc(Nc3ccccn3)n2)s1	1.6*	0	0	2	-3	.	i
Nc1nc(SCC(=O)NCCCO)nc2sc3c(c12)CCC3	.	.	.	.	10	.	.
O=C1N[C@H](Cc2ccccc2)COCc2cnnn2CC[C@@H]1Cc1cccc(F)c1	.	.	.	.	23	.	.
Cc1cc(SCC(=O)O)nc2ccccc12	0	2	5	0	10	.	.
COc1ccc(/C=N/NC(=O)c2cc(-c3ccc4c(c3)OCO4)n[nH]2)cc1OC	1.5*	1	-1	-4	49*	0.19	i
O=C1[C@H](Cc2ccc(C(F)(F)F)cc2)CCn2nncc2COC[C@H]2CCCCN12	.	.	.	.	2	.	.
O=Cc1cccc(OCc2cn(CC(=O)c3ccc(O)cc3)nn2)c1	0	10	-4	2	2	.	.
c1ccc(-c2cc3nc(NCc4ccc5c(c4)OCO5)ccn3n2)cc1	35*	-2	-2	.	8	0.1	i
CC1CCN(C(c2cc3cc4c(cc3[nH]c2=O)OCO4)c2nnnn2CC2CCCO2)CC1 (centres undefined)	0	-1	-3	-2	21	.	.
CCc1cc(-c2[nH]ncc2-c2ccc3c(c2)OCCO3)c(O)cc1O	.	.	.	.	.	.	.	FGF22 TSA DP=0
O=C(Nc1ccc(Cl)cc1)N1C[C@@H]2[C@H](c3ccccc31)[C@H](CO)N2C(=O)C1CC1	3.4*	7	-3	-1	-16	0.09	i
CC(C)CC(=O)NNC(=S)Nc1ccc(S(N)(=O)=O)cc1	0	1	7	.	-9	.	.
SMILES	FGF22 binding-1	CASP6 VEID inh	ERAP1 HTS inh	SIRT5 block	GSIS activator	FGF22 binding-2	TSA no protein	others
COc1cc2c(cc1OC)CN(C(=O)CCOc1ccccc1)CC2	0	3	0	-1	21	.	.
[C-]#[N+][C@H](O[C@@H]1O[C@H](CO)[C@@H](O)[C@H](O)[C@H]1O)c1ccccc1	0	0	-2	1	0	.	.
CCC(=O)N1C[C@@H](C)[C@@H](OC)CN(C)C(=O)c2cc(NS(C)(=O)=O)ccc2OC[C@H]1C	0	-1	3	-3	10	.	.
O=C(C1CCOCC1)N1C[C@@H]2[C@H](c3ccccc31)[C@@H](CO)N2Cc1ccccc1	1.5*	.	.	-1	5	-0.021[42 µM]	i
CC(C)[C@@H]1CC=CC[C@H](C)Oc2ccccc2C(=O)N(C)[C@@H](C)C(=O)N1 (mixture of isomers)	.	.	.	.	-5	.	.
C[C@H]1CN([C@@H](C)CO)S(=O)(=O)c2ccc(C#CC3CCCCC3)cc2O[C@@H]1CN(C)C	1.3*	1	-7	4	-4	0.14[42 µM]	i
C[C@@H]1CCCCO[C@@H](CN(C)C(=O)Nc2ccccc2)[C@H](C)CN([C@@H](C)CO)C(=O)c2cc(NC(=O)C3CCCCC3)ccc2O1	0	3	-1	1	-18	.	.
COC(=O)[C@]1(C)N[C@H](c2ccc(-c3ccccc3)cc2)[C@@H]2C(=O)N(C)C(=O)[C@@H]21	8.1*	-2	-1	-5	3	-0.025	i
CC(C)N(Cc1ccccc1)C(=O)CSc1nccn1C	0	-10	3	-4	-6	.	.
C[C@H](CO)N1C[C@H](C)[C@@H](CN(C)C(=O)CC2CC2)Oc2ncc(C#CC3CC3)cc2C1=O	0	-2	-2	-2	-3	.	.
COc1ccc(-c2csc(-c3ccc(O)cc3)n2)cc1	0	4	3	-6	-5	.	.
CCNC(=O)C1(C)CCN(Cc2ccc(OC(F)(F)F)cc2)C1 (centres undefined)	1.4*	0	0	0	6	-0.008	i
C[C@H](CO)N1C[C@H](C)[C@H](CN(C)C(=O)CC2CC2)Oc2ncc(C#CC3(O)CCCC3)cc2C1=O	1.4*	0	-4	-2	16	-0.086	i
O=C(N[C@@H]1CC[C@H](CC(=O)N2CCN(c3ccccc3)CC2)O[C@@H]1CO)c1ccccc1	1.9*	-4	-3	1	17	-0.057[42 µM]	i
Cc1ccc(S(=O)(=O)N(C)C[C@@H]2Oc3cc(C4=CCCC4)ccc3S(=O)(=O)N([C@@H](C)CO)C[C@H]2C)cc1	0	2	0	5	9	.	.
